# PubChem BioAssay AID588726 (The Scripps Research Institute Molecular Screening Center, 2011)
# The whole screen tested about 360,000 compounds, of which about 8,200 (2.3%) were called active. Rule as the data show it: active = inhibition above about 27%; inactive = the rest. For the sample, actives were picked, then their nearest neighbours and some compounds at random.
# Biological target: Fructose-bisphosphate aldolase (Mycobacterium tuberculosis (strain ATCC 25618 / H37Rv)) (UniProt P9WQA3)
# Sequence (P9WQA3 whole entry, looked up): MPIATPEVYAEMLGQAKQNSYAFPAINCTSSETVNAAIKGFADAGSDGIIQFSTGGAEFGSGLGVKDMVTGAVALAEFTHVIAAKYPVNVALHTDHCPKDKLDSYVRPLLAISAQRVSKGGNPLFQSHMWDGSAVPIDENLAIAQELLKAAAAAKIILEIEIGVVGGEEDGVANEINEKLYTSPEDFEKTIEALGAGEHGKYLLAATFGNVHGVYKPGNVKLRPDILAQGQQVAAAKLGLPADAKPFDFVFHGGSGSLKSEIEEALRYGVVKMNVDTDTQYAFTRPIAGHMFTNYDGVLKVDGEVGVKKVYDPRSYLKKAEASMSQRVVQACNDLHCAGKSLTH
# Assay: M. tuberculosis aldolase activity blockers – biochemical, fluorescence, strain H37Rv, primary screen (AID 588726);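 also: 0% = vehicle and 100% = reference inhibitor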
# Conditions: purified M. tuberculosis FBA, fluorescence read-out, at 1 µM, active compounds read high
row,SMILES,inhibition
1,O=S(=O)(Nc1ccc2[nH]ncc2c1)c1ccccc1Cl,-2.11% (inactive)
2,CCN(C(=O)c1cc([N+](=O)[O-])ccc1NCc1cccnc1)c1ccccc1,2.57% (inactive)
3,Cc1cc(=O)oc2cc(NC(=O)C3CC(=O)N(Cc4ccccc4)C3)ccc12 (stereo unspecified),68.5% (active)
4,Cc1ccc(Cc2c(-c3ccco3)nc3ccc(Cl)cn23)cc1,6.29% (inactive)
5,Cc1noc(C)c1COC(=O)COc1ccc(-c2ccccc2)cc1,-1.21% (inactive)
6,Cc1cc(C)c2c(n1)sc1c(=O)n(-c3ccccc3)c(=O)[nH]c12,38.8% (active)
7,CC1CCCN(S(=O)(=O)c2ccc(-c3ccc(=O)[nH]n3)o2)C1 (stereo unspecified),3.28% (inactive)
8,Cc1ccc(C2Nc3ccccc3C(=O)N2CCN2CCNC2=O)cc1 (stereo unspecified),95.6% (active)
9,COC(=O)[C@]1(Cc2ccccc2)N[C@H](CN(C)S(=O)(=O)c2ccc(OC(F)(F)F)cc2)[C@@H]2C(=O)N(C)C(=O)[C@@H]21,0.06% (inactive)
10,Cc1nc2ccccn2c(=O)c1NC(=O)c1cccs1,3.76% (inactive)
11,COc1ccc2c(c1OC)C(=O)N(c1ncn[nH]1)C2,31.1% (active)
12,CCOC(=O)CCCCCC(=O)Nc1ccc2c(c1)CC(=O)N([C@@H](C)CO)C[C@H](C)[C@@H](CN(C)Cc1ccccc1)O2,1.41% (inactive)
13,Cc1ccc2nc(/C(C#N)=C\c3ccc(OC(=O)c4cccs4)cc3)[nH]c2c1,36.1% (active)
14,COc1cc(/C=C/C(=O)O)cc(S(=O)(=O)Nc2ccccc2C(=O)NCCc2ccccc2)c1OC,0.65% (inactive)
15,CCOC(=O)CNc1nc2ccccc2n2c(C)nnc12,-1.1% (inactive)
16,CC(C)c1ccc(S(=O)(=O)N2CCN(C(=O)c3ccc(N4CCCC4)c([N+](=O)[O-])c3)CC2)cc1,-2.26% (inactive)
17,CC1=NN(C(=O)c2ccc(Br)cc2)C(O)(c2ccccc2)C1 (stereo unspecified),-1.19% (inactive)
18,CCCn1nc(NS(=O)(=O)c2ccc(F)cc2)c2cc3ccccc3nc21,1.96% (inactive)
19,COc1ccc(-c2nc3ccccc3n2CCC(C)C)cc1OC,5.55% (inactive)
20,CC1(C)Cc2c(C#N)c(SCc3nc4ccccc4[nH]3)nc(N3CCOCC3)c2CO1,29.3% (active)
21,O=C(NNC(=S)NC1CC2CCC1C2)c1ccc(Cl)cc1 (stereo unspecified),-1.27% (inactive)

row,SMILES,inhibition
1,O=C(Nc1ccc(-c2nnc(-c3ccccc3)o2)cc1)C1CCCO1 (stereo unspecified),61.2% (active)
2,COCCCn1c(CCC(=O)O)ccc1-c1ccc(F)cc1,50.6% (active)
3,COc1ccc(-n2nc(C(=O)NCC(=O)Nc3cccc(C)n3)c3ccccc3c2=O)cc1,-0.39% (inactive)
4,CC(Oc1ccc(F)cc1)C(=O)N1CCN(c2ncccn2)CC1 (stereo unspecified),1.68% (inactive)
5,COc1ccc2c(c1)NP(=S)(c1ccccc1)N2 (stereo unspecified),18.1% (inactive)
6,Cc1cccc(C)c1NC(=O)C1CCCN1C(=O)OC(C)(C)C (stereo unspecified),-0.82% (inactive)
7,O=S(=O)(c1ccccc1)N1CN(Cc2ccc(F)cc2)c2nc3ccccc3nc21,1.18% (inactive)
8,Cc1ccc(NC(=O)Cc2nc(COC(=O)C(C)NS(=O)(=O)c3ccc(C)cc3)cs2)cc1 (stereo unspecified),3.71% (inactive)
9,CN(Cc1ccccc1)CC(O)COc1ccc(CNCc2cc3ccccc3s2)cc1 (stereo unspecified),0.16% (inactive)
10,COc1ccc(C2CC(c3cccs3)=NN2C(=O)CSc2nnc(N)s2)cc1OC (stereo unspecified),3.05% (inactive)
11,CCCN(CCC)CC(O)COc1ccccc1C(=O)Nc1ccccc1 (stereo unspecified),0.32% (inactive)
12,Oc1ccc(C2Nc3cccc4cccc(c34)N2)cc1,-2.34% (inactive)
13,O=C(O)c1n[nH]nc1-c1ccccc1,113% (active)
14,CSc1cccc(NC(=O)C2CCCN2S(=O)(=O)c2ccc3c(c2)CCC(=O)N3)c1 (stereo unspecified),1.45% (inactive)
15,O=C(/C=C/[C@H]1O[C@@H](n2ccc(=O)[nH]c2=O)[C@H](O)[C@@H]1O)NCc1ccccn1,-1.68% (inactive)
16,Cc1noc(C)c1C(=O)NCCc1ccc(S(N)(=O)=O)cc1,0.56% (inactive)
17,COc1cc(N)c(Cl)cc1C(=O)OCC(=O)c1ccc2c(c1)NC(=O)CO2,-2.6% (inactive)
18,CCCCCn1c(=O)c(C(=O)OCC)c(Cl)c2ccccc21,1.96% (inactive)
19,CN(Cc1ccccc1)C(=O)C1CCCN(c2ncnc3c2nc2n3CCCCC2)C1 (stereo unspecified),0.44% (inactive)
20,Cc1ccc(S(=O)(=O)NCC(=O)OCC(=O)N2CCc3ccccc32)cc1,0.04% (inactive)
21,COc1ccc(-c2cc(C)nc3nc(N)nn23)cc1,124% (active)

row,SMILES,inhibition
1,CCN(CC)CCCNC(=O)COc1ccc2oc3c(c2c1)CCCC3,0.55% (inactive)
2,O=C(CN1CCN(S(=O)(=O)c2ccc(F)cc2)CC1)NC1CC1,0.31% (inactive)
3,COc1cccc(C2CC(c3ccccc3)=NN2S(=O)(=O)c2ccccc2)c1OC (stereo unspecified),0.19% (inactive)
4,CCOC(=O)[C@H]1[C@H]2COc3ccc(C)cc3[C@@H]2N2C(=O)CN(Cc3ccc(F)cc3)C(=O)[C@@]12C,0.55% (inactive)
5,CSc1c(SCc2ccccc2)cnn(Cc2ccccc2)c1=O,-0.17% (inactive)
6,COc1cccc(NC(=O)CN(C)C(C)C(=O)Nc2ccc(C#N)cc2)c1 (stereo unspecified),1.24% (inactive)
7,CCN(CC)C(=O)Oc1ccc(NC(=O)N2CCOCC2)cc1,-0.07% (inactive)
8,CCCc1cc(=O)[nH]c(SCC(=O)N2CCN(S(=O)(=O)c3ccc(C)cc3C)CC2)n1,-1.1% (inactive)
9,CCOc1ccc(S(=O)(=O)NCCSc2ccccc2)cc1,1.75% (inactive)
10,Cc1nnc(SCC(=O)Nc2ccc(S(=O)(=O)Nc3ccc(Cl)nn3)cc2)s1,-1.39% (inactive)
11,CC(=O)NC12CC3CC(C1)CC(C(=O)N1CCN(S(=O)(=O)c4cccs4)CC1)(C3)C2,-0.81% (inactive)
12,COc1ccc(-n2cnc3cc(NCc4ccco4)ccc32)cc1,-1.49% (inactive)
13,Cc1cc(C)c2c(NC(=O)C3CC3)nn(C)c2n1,46.1% (active)
14,CCCCNC(=O)CCNC(=O)c1ccc(C(C)(C)C)cc1,-0.2% (inactive)
15,O=[N+]([O-])c1ccc2oc(-c3cccc(O)c3)nc2c1,0.6% (inactive)
16,CCC1CCCCN1CCCNC(=O)c1cc2c(Cl)nc3ccccc3c2s1 (stereo unspecified),-4.11% (inactive)
17,CC(=O)Nc1ccc(Nc2ncnc3c2nnn3Cc2ccccc2Cl)cc1,2.68% (inactive)
18,O=S(=O)(c1cccc(C(F)(F)F)c1)N1c2ccccc2-n2cccc2C1c1cccnc1 (stereo unspecified),-0.16% (inactive)
19,c1ccc2cc(CCCc3cc4ccccc4cn3)ncc2c1,5.36% (inactive)
